# Screening data as filed in PubChem BioAssay.
# In the library only some 2.3% were active in any assay of this set; here they are far more common.
# TGFb inhibitor: blocks TGF-b signaling | AID 588855 | Potency, µM (titrated, usually from 46.1 µM), for the others: top-dose activity, negative = inhibition, hits mostly inhibitors | 1.2% of 410,000 active | HepG2 CAGA-GFP TGF-b/SMAD3 reporter, GFP fluorescence, 18 h; TGF-beta stimulated, 500 pg/mL final; also: % is scaled to controls: 0 for no effect and ±100 for the full control effect; nearly all actives have a fitted effect of over 65% in size
#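 HEPG2 CAGA-GFP, 1000 cells/well; 2 h settle, 37 C; cpd via pin tool; TGF-b 500 pg/mL final; 18 h, 37 C; GFP imaging ex488/em500-530; %Activity normalised to -TGF-b and +DMSO controls; CRC fit, curve class.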
# S2 tox: viability counter-screen for ATXN expression inhibitors; S2 cells (HEK-293 line with an ATXN2-luciferase reporter) viability, CellTiter-Fluor protease fluorescence, 24 h; Potency, µM (doses to about 56.7 µM), actives largely listed as cytotoxic; 0.49% of 400,000 active; also: nearly all actives have a fitted effect of over 40% in size
# HepG2 tox-1: HepG2 cytotoxicity, counter-screen for TGF-b inhibitors; HepG2 CAGA-GFP viability, ATP luminescence, 18 h; Potency, µM (highest dose often 46.1 µM), for inactives: top-dose activity change, negative = cytotoxicity, actives largely listed as cytotoxic; 0.76% of 410,000 active
#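 CellTiter-Glo luminescence gave cytotoxicity after 18 hours at 37 degrees C. The cells were HepG2 CAGA-GFP in 1% FBS DMEM, stimulated with 500 pg/mL TGF-beta after compound addition. %Activity was normalised to no-cell wells (complete cell-killing) and DMSO (no toxicity), and curves were fitted and classified.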
# ATXN2 expr inh: reduces ATXN2 reporter expression in HEK-293 cells; AID 1745845; HEK-293 ATXN2-luciferase reporter, luminescence, 24 h; Potency, µM (titrated, usually from 57 µM), without a hit: at the top dose activity change, negative = inhibition, usual class: inhibitors; 0.72% of 360,000 active; also: % is scaled to controls: 0 for no effect and ±100 for the full control effect; nearly all actives have a fitted effect of over 55% in size
#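 qHTS (up to 57 uM final) was run with 24 h compound exposure of reporter cells at 37 °C. Each well was multiplexed: SteadyGlo luminescence measured ATXN2-luciferase expression after a fluorogenic Gly-Phe-AFC viability readout (25 uM final).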
# TGFb CAGA inh: TGF-b pathway inhibition, cherry-pick retest; Potency, µM (top dose mostly 46.1 µM), for inactives: at the highest dose activity, negative = inhibition, hits mostly inhibitors; HepG2 CAGA-GFP TGF-b reporter, GFP fluorescence, 18 h; cells stimulated with TGF-beta, 500 pg/mL; AID 720534; 63% of 1,600 active; shares compounds with TGFb inhibitor; also: % is scaled to controls: 0 for no effect and ±100 for the full control effect; nearly all actives have a fitted effect of over 65% in size
# HepG2 tox-2: toxic to HepG2 cells in TGF-b counterscreen; shares compounds with TGFb inhibitor; HepG2 CAGA-GFP viability, ATP luminescence, 18 h; cells stimulated with TGF-beta, 500 pg/mL; Potency, µM (series often up to 46.1 µM), inactives show at the top dose activity, negative = cytotoxicity, actives largely listed as inhibitors; 27% of 1,600 active; AID 720535; also: % is scaled to controls: 0 for no effect and ±100 for the full control effect; nearly all actives have a fitted effect of over 70% in size
# CCL64 TGFb inh: orthogonal confirmation of TGF-b inhibitors in CCL64 cells. shares compounds with TGFb inhibitor. CCL64 CAGA-GFP reporter, TGF-b stimulated, GFP fluorescence, 18 h. 41% of 1,600 active. Potency, µM (series often up to 46.1 µM), for the others: at the highest dose activity, negative = inhibition, hits mostly inhibitors; also: nearly all actives have a fitted effect of over 65% in size
# COP TGFb inh: blocks TGF-b signaling in HepG2 COP reporter; shares compounds with TGFb inhibitor; HepG2 COP-GFP TGF-b reporter, GFP fluorescence, 18 h; cells stimulated by added recombinant TGF-beta; Potency, µM (doses to about 46.1 µM), inactives show at the highest dose activity, negative = inhibition, most hits filed as inhibitors; 3% of 1,600 active; AID 720537; also: nearly all actives have a fitted effect of over 70% in size
# * hit, by the source's call; i = inactive; u = inconclusive; x = no result given; ! = not active in a repeat. Calls follow the shape of the dose curve; as a rule, active = well fitted curve in the direction sought with a large enough effect; inconclusive = small, poorly fitted or top-dose-only effect, or another doubt; inactive = no such curve, though single readings can be large; an effect the other way counts as inactive or inconclusive. Potency is read from the fitted curve at half-maximal effect.
SMILES,TGFb inhibitor,S2 tox,HepG2 tox-1,ATXN2 expr inh,TGFb CAGA inh,HepG2 tox-2,CCL64 TGFb inh,COP TGFb inh
CCC(=O)N[C@@H]1c2ccccc2C2(CCN(Cc3cnc(N(C)C)s3)CC2)[C@H]1OC,x,i,x,x,x,x,x,x
NC(=O)c1cc([N+](=O)[O-])c(Cl)cc1NCc1ccncc1,u,u,6%,-4%,18µM*,-28%,-9%,18%
CN(C)CCCOC1(Cc2ccccc2)CCCCCC1,x,i,x,-8%,x,x,x,x
Cn1cc([N+](=O)[O-])c(C(=O)Nc2ccc3nc(-c4ccccc4)[nH]c3c2)n1,7.9µM*,i,25%,44%,6.5µM*,u,12%,23%
CCCCn1nnnc1C(c1cccc2ccccc12)N1CCN(C/C=C/c2ccccc2)CC1 (stereo not drawn),11µM*,u,-6%,u,u,u,u,56%
CC(/C=C/c1ccccc1)=N\Nc1nc(C)cc(C)n1,u,u,-26%,22%,x,x,x,x
Fc1ccc(-c2nc(-c3c[nH]c4ccccc34)cs2)cc1,-8%,x,-19%,x,x,x,x,x
CN(CC1(C)CCCO1)S(=O)(=O)c1ccc(Cl)c(S(N)(=O)=O)c1 (stereo not drawn),x,i,x,11%,x,x,x,x
Cc1cnc(NS(=O)(=O)c2ccc(N)cc2)nc1,x,i,x,-3%,x,x,x,x
Cc1ccc2c(c1)CCCN2C(=O)c1cnn2c1NC(=C1CC1)C=C2C(F)F,-13%,x,-9%,x,x,x,x,x
CS(=O)(=O)Nc1ccccc1C(=O)Nc1cc(Cl)cc(Cl)c1,7.1µM*,u,-26%,22µM*,7.3µM*,u,8.2µM*,57%
CCOc1ccc(Cc2nc(C)c(CC(=O)N3CCCCC3)c(=O)[nH]2)cc1,-2%,i,-7%,1%,x,x,x,x
CC[C@]12c3[nH]c4ccc(Cl)cc4c3CCN1C(=O)[C@@H](CC(=O)NCc1cccc(C(F)(F)F)c1)C[C@@H]2C(=O)N1CCN(C(=O)C2CC2)CC1,14µM*,u,-8%,u,-77%,u,u,61%
COc1ccc(NCc2nc3ccccc3n2CCOc2ccc(C)cc2)cc1,14µM*,u,-32%,u,13µM*,u,8.2µM*,40%
Cc1onc(-c2ccccc2)c1C(=O)Nc1nnc(C(C)C)s1,-1%,i,-2%,1%,x,x,x,x
O=C1NCCN1CCNc1nc(NCc2ccccc2)nc2ccsc12,7.9µM*,u,-47%,-3%,15µM*,u,u,50%
Clc1ccc(Cn2c3c(c4ccccc42)CCc2cc4ccccc4nc2-3)cc1,6%,x,1%,x,x,x,x,x
COc1cc2c(NC3CCN(C)CC3)nc(N3CCCN(C)CC3)nc2cc1OCCCCN,u,x,-14%,x,x,x,x,x
O=C([C@@H]1CC=C[C@@H]2CCN(C3CCCCC3)C(=O)[C@@H]21)N1CCOCC1,-4%,x,8%,x,x,x,x,x
OC(CNCc1ccccn1)c1ccccc1 (stereo not drawn),7%,i,-5%,6%,x,x,x,x
CC1CCc2cc(F)cc3c2N1C(=O)C(C(=O)Nc1cnccn1)C3=O (stereo not drawn),0%,x,-25%,x,x,x,x,x
CC(C)(C)c1ccc(Cn2cnc3c(cnn3C(C)(C)C)c2=O)cc1,7%,x,-18%,x,x,x,x,x
Cc1cc(-n2c(C)cc(C(=O)CN3C(=O)C(=O)N(C)C3=O)c2C)no1,16%,i,-10%,x,x,x,x,x
CCOc1ccc(Nc2nc(C)c(NC(=O)c3ccc(C)cc3)c(Nc3ccc(OCC)cc3)n2)cc1,u,u,-16%,0%,x,x,x,x
Oc1c(N=Nc2nn[nH]n2)ccc2ccccc12,4.5µM*,22µM*,5.6µM*,-32%,7.3µM*,15µM*,21µM*,u
SMILES,TGFb inhibitor,S2 tox,HepG2 tox-1,ATXN2 expr inh,TGFb CAGA inh,HepG2 tox-2,CCL64 TGFb inh,COP TGFb inh
COc1cc2c(c(Br)c1N)-c1cc(Br)c(N)cc1C2=O,u,i,-46%,x,0.58µM*,0.58µM*,-4%,68%
O=C1Nc2ccccc2N=C(c2ccc3c(c2)OCO3)C1N(C(=O)c1ccc2ccccc2c1)C1CC1 (stereo not drawn),13µM*,u,0%,2%,23µM*,u,16µM*,51%
CN(C)CCNc1nccc(N2CCN(C)CC2)n1,10%,x,0%,x,x,x,x,x
Cc1oc(-c2ccccc2NC(=O)C2CCC2)nc1CNC(=O)c1ccc2ccccc2c1,x,i,x,x,x,x,x,x
CC(=O)Nc1ccc(NC(=O)COC(=O)c2ccccc2OCc2cccc(Br)c2)cc1,-5%,x,8%,x,x,x,x,x
Cc1ccc(C(C)C)cc1NC(=O)Nc1ccc([N+](=O)[O-])cc1,7.9µM*,u,-82%,x,u,u,18µM*,89%
CCN(CC)S(=O)(=O)c1cccc(C(=O)N[C@H](C(=O)Nc2nc3ccc(F)cc3s2)C(C)C)c1,7.9µM*,i,-18%,u,4.1µM*,u,u,9%
CC(=O)Oc1ccc(N(C(C)=O)S(=O)(=O)c2cccs2)c2ccccc12,10µM*,u,-82%,25µM*,u,1%,u,12%
CN(C)[C@@H]1C(=O)C(C(N)=O)=C(O)[C@@]2(O)C(=O)C3=C(O)c4c(O)cccc4C[C@H]3C[C@@H]12,x,i,x,-11%,x,x,x,x
CC1CC=CC2C1C(=O)N(Cc1ccccc1)C2c1ccc(-c2cc3ccccc3s2)cc1F (stereo not drawn),1%,x,-1%,x,x,x,x,x
O=C(CCn1c(=O)[nH]c2ccccc21)NCC1Cc2cc(Cl)cc(-c3ccncc3)c2O1 (stereo not drawn),x,i,x,x,x,x,x,x
CCOc1ccccc1CNS(=O)(=O)c1ccc(-c2cnc(C3CC3)o2)cc1,10µM*,1.3µM*!,-28%,-9%,5.8µM*,u,8.2µM*,-10%
